Test results as given in ChEMBL document CHEMBL4513216, “Probing the Open Global Health Chemical Diversity Library for Multistage-Active Starting Points for Next-Generation Antimalarials” (ACS Infect Dis, 2020).
The campaign covered roughly 69,000 compounds. About 8,600 (12%) showed an effect of 50% or more. The full list was thinned out, with strong results kept by preference.

test system: Plasmodium berghei; assay: Screen against P. berghei liver stage (PbLuc), transformed with Luciferase, at 10uM; type: functional, HepG2; settings: tested at 10 uM

| Compound | INHIBITION [%] |
| --- | --- |
| Cc1nn(C)c(N2CCOCC2)c1CNC(c1ccccc1)C1CC1 (configuration not stated) | 14.6 |
| Cc1cccc(CC(=O)NS(=O)(=O)c2ccc(F)c(F)c2)c1 | 23.5 |
| Cc1noc(-c2cnc(NC3CC3)nc2-c2ccco2)c1C | 7.9 |
| COCC(=O)NCc1cc(=O)n2c(n1)CN(Cc1nccs1)CCC2 | 44.8 |
| c1cnc(N2CCC3(CCN(CC4CCOC4)CC3)CC2)nc1 (configuration not stated) | 15.6 |
| CCC(C)Oc1ccc(CNCCc2c[nH]cn2)cc1Cl (configuration not stated) | 66.8 |
| CCc1nsc(N2CCCN(C(=O)c3ccc(OC)cc3)CC2)n1 | 33.5 |
| Cc1cnc(N2CCOC3(CCCN(c4ncccn4)C3)C2)nc1 (configuration not stated) | 0.804 |
| CCN(C)S(=O)(=O)N(CC)Cc1cccc(-c2ccncc2)c1 | 58.3 |
| C1CN(c2nc3c(c(NC4CC4)n2)CN(CC2CCOC2)CC3)CCO1 (configuration not stated) | -39.4 |
| CC(C)N1CCC(CNC(=O)CCc2cc(F)ccc2F)C1 (configuration not stated) | -20.3 |
| CNc1cc(C2CCN2c2ncccn2)nc(C)n1 (configuration not stated) | 15.5 |
| COc1ccccc1N1CCN(C(=O)Cn2nc(C)cc2C)CC1(C)C | 52.8 |
| CCOC(=O)CNC(=O)c1cc2n(n1)CCCO2 | -0.996 |
| CC(=O)N(C)Cc1ncn2c1CN(C(=O)C1CCCO1)CCC2 (configuration not stated) | -0.453 |
| Cn1c(CN2CCCC(N3CCNC3=O)C2)cc(=O)n(C)c1=O (configuration not stated) | 31.4 |
| CCCC(=O)N(Cc1ccncc1)C(C)CC (configuration not stated) | 49 |
| CCc1noc(CN2CCN(c3nccs3)CC2)n1 | 19.5 |
| COC(=O)C(NC(=O)c1cc(C)ccc1C)c1cccnc1 (configuration not stated) | 32.2 |
| CCOc1c(F)cccc1C(=O)N(CC)C(C)c1ccncc1 (configuration not stated) | 31.2 |
| Cc1ccc(OCCN(C)Cc2cscn2)cc1 | -23.8 |
| O=C(Cc1ccon1)NC1CCCN(c2ccccc2F)C1=O (configuration not stated) | 9.72 |
| CCc1ccc(CCC(=O)N2CCC(=O)Nc3cccnc32)cc1 | 70.3 |

| Compound | INHIBITION [%] |
| --- | --- |
| Clc1cc(CN2CCCC(Cn3cncn3)C2)c2ncccc2c1 (configuration not stated) | 76.2 |
| COc1cccc(C(C(=O)O)N2CCCN(c3ccnc(C)c3)CC2)c1 (configuration not stated) | 27.6 |
| CN(C)C(=O)N1C[C@H]2CC[C@@H](C1)N(C(=O)CCCn1cncn1)C2 | 6.8 |
| O=C(Cc1cccnc1)N1CCC(OCc2ccccc2)CC1 | 7.84 |
| O=C(c1ccco1)N1C[C@H]2CCCN(Cc3cccs3)[C@H]2C1 | 37 |
| Cc1cccc(NC2CCN(C(=O)Nc3ccccn3)CC2)n1 | 28.8 |
| CCN1CCN(C(=O)CCn2cccc2)CC1 | 2.69 |
| CN(C)C(=O)C1(Oc2ccc(Cl)cc2)CCNCC1 | 1.79 |
| CCN(c1ccc(C(=O)NCc2cc[nH]n2)cc1)C(C)C | 82.6 |
| CC(C)N(C)C(=O)C1CCC2(CCNCC2)O1 (configuration not stated) | 27.7 |
| Cc1nc(-c2ccncc2)ncc1C(C)NC(=O)CN1CCCCC1 (configuration not stated) | 35.8 |
| CC(=O)Nc1ncc(S(=O)(=O)Nc2cccc(O)c2)s1 | 13.5 |
| O=C1CC2(CCN(Cc3ccc4cccc(O)c4n3)CC2)CN1 | 58.6 |
| CSCCN1CCN(c2nc(N)ncc2C)CC1 | 19.4 |
| CN(CCc1ccccn1)C(=O)CCC1CCCN(c2ccncc2)C1 (configuration not stated) | 26.8 |
| O=S(=O)(c1ccc(F)cc1)N1CCN(CCCn2ccnc2)CC1 | -49.3 |
| CN1C(=O)C[C@@H]2[C@@H]1CCN2S(=O)(=O)Cc1ccccc1 | 26.8 |
| Cc1cccc(CN2C[C@@H]3COC[C@]3(CNC(=O)c3ccsc3)C2)n1 | 39.8 |
| FC(F)(F)CCc1ncnn1-c1ccc2c(c1)OCO2 | -147 |
| Cc1cccc(CN2C[C@@H](C)[C@@]3(CCN(CC(=O)N(C)C)C3=O)C2)c1 | 2.58 |
| C[C@H]1C[C@H]2CN(S(=O)(=O)c3ccc(F)cc3)CC[C@@H]2O1 | -1.12 |
| Cn1cc(N2CCC3(CCN(S(=O)(=O)C4CC4)C3)C2=O)cn1 (configuration not stated) | 15.1 |
| CCN(Cc1ccco1)C(C)c1nc(C(C)(C)C)no1 (configuration not stated) | 2.9 |

| Compound | INHIBITION [%] |
| --- | --- |
| COc1cccc2c1OCC(Cc1ccc(N)nc1C)C2 (configuration not stated) | 6.83 |
| O=C(NC1CC1)N1CCc2ncc(CN3CCOCC3)n2CC1 | 15.9 |
| Cn1ncc(N2CCC(CNC(=O)[C@@H](N)C3CCCCC3)CC2)cc1=O | 8.53 |
| Fc1cccc(-c2c[nH]c(C3CCCN3)n2)c1 (configuration not stated) | -4.62 |
| O=C(NCc1cccnc1)[C@H]1CC[C@@H]2[C@@H](CCN2c2ncccn2)O1 | 74.2 |
| CCCS(=O)(=O)N1C[C@@H](Oc2ccccn2)[C@H]2OCCC[C@H]21 | -21.1 |
| COCC1(NC(=O)C(c2ccc(F)cc2)N(C)C)CCCC1 (configuration not stated) | 21.1 |
| O=C1NCC[C@]12CN(CC1CCOCC1)C[C@H]2c1ccccc1 | 29.5 |
| CN1C(=O)CCC12CCCN(Cc1nccs1)C2 (configuration not stated) | 59 |
| COCC(=O)N1CCCCC1c1nc(C)c2c(n1)N(C1CC1)C(=O)CC2 (configuration not stated) | 36.9 |
| O[C@H]1CCN(CCCOc2ccccc2F)C[C@@]12CCCO2 | 33.85 |
| O=C(CCc1ccsc1)NS(=O)(=O)Cc1ccon1 | 55.4 |
| O=C(C1CCOC1)N1CCC2(CC1)COC2 (configuration not stated) | 19.8 |
| Nc1nc(C2CCN(C(=O)c3cscn3)CC2)cs1 | 34.7 |
| CCOC[C@H]1CC[C@H]2[C@H](CCN2C(=O)c2ccncc2F)O1 | 41.4 |
| Cc1ncc(CN2CCC(O)(c3ccccc3F)CC2)cn1 | -4.675 |
| Cc1ccc(NC(=O)N(C)Cc2cnn(C)c2)cc1OCC(F)F | 52.7 |
| CN1CCN(C2CCN(Cc3noc(C(C)(C)C)n3)CC2)C1=O | -21.5 |
| COc1cccc(CCC2CCCN(Cc3ncc[nH]3)C2)c1 (configuration not stated) | 65.7 |
| COc1cc(CNCCn2cc(C)cn2)cc2c1OCCO2 | 17.8 |
| Cc1oc(-c2ccsc2)nc1CNCCn1cccn1 | 53.4 |
